From paper PMC7862700, “An all-to-all approach to the identification of sequence-specific readers for epigenetic DNA modifications on cytosine”

How the values were obtained:
Assay in all cases: DAPPL (digital affinity profiling via proximity ligation, sequencing); 10 mM Tris-HCl pH 7.5, 50 mM NaCl, 1 mM DTT, 4% glycerol, room temperature, 30 min; GST-TFs on glutathione beads, 16-mer random dsDNA library, 0.1% formaldehyde crosslink after washing; high values mean tight binding
Conditions in all cases: protein: recombinant; tags: N-terminal GST; dsDNA, one strand shown
FLI1 = molecular target: T1, FLI1 (Homo sapiens, UniProt Q01543 1-452)
T1 sequence: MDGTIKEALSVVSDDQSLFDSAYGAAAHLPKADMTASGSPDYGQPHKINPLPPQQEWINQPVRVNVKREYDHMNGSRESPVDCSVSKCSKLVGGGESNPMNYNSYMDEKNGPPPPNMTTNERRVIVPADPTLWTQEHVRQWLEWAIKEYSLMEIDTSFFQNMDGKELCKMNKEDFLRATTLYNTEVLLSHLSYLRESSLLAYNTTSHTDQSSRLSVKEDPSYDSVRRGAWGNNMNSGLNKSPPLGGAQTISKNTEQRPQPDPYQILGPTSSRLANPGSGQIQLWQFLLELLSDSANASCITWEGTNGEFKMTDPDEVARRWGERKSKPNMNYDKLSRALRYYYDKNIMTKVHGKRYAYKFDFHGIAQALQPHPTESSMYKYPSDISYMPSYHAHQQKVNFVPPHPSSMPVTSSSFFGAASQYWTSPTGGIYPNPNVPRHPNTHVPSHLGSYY
In short: (§1)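 Beads coated with glutathione captured GST-fused human transcription factors that had been expressed in yeast, and the factors were then given DNA barcodes and pooled with a tag-only sample. The pools were incubated with 200 nmole of a random double-stranded 16-mer DNA library in Tris/NaCl/DTT/glycerol buffer for 30 min at room temperature, washed, crosslinked with 0.1% formaldehyde and proximity-ligated with BsaI/T4 ligase at 37 °C for 1 h. PCR amplification and Illumina NextSeq500 sequencing came last. Binding signal is each hexamer's read frequency for a factor divided by its frequency for the tag-only sample.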

ELK1 = molecular target: T2, ELK1 (Homo sapiens, UniProt P19419 1-428)
T2 sequence: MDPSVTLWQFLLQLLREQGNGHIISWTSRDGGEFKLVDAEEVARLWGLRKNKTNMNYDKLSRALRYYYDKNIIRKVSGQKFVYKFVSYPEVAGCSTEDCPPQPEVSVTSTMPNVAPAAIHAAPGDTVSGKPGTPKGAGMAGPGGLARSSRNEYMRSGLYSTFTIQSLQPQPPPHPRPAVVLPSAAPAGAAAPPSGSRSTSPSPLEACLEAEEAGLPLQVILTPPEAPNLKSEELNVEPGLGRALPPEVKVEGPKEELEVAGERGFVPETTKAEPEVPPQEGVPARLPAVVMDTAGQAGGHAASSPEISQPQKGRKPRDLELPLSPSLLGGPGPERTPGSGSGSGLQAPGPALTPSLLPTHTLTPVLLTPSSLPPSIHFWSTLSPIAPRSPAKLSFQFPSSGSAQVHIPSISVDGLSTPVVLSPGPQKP
In short: as §1

GABPA = molecular target: T3, GABPA (Homo sapiens, UniProt Q06546 1-454)
T3 sequence: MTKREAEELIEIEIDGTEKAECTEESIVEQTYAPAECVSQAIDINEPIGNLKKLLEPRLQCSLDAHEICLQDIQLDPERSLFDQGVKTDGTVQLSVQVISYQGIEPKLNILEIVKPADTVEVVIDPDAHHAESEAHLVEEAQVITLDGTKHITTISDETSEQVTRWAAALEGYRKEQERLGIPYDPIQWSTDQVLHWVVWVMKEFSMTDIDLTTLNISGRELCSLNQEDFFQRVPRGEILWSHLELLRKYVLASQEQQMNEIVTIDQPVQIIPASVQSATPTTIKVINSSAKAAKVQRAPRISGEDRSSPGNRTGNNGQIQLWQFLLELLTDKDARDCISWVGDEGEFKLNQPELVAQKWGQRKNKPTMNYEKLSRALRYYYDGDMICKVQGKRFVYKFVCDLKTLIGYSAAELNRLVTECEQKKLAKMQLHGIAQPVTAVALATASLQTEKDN
In short: as §1

ERG = molecular target: T4, ERG (Homo sapiens, UniProt P11308 1-479)
T4 sequence: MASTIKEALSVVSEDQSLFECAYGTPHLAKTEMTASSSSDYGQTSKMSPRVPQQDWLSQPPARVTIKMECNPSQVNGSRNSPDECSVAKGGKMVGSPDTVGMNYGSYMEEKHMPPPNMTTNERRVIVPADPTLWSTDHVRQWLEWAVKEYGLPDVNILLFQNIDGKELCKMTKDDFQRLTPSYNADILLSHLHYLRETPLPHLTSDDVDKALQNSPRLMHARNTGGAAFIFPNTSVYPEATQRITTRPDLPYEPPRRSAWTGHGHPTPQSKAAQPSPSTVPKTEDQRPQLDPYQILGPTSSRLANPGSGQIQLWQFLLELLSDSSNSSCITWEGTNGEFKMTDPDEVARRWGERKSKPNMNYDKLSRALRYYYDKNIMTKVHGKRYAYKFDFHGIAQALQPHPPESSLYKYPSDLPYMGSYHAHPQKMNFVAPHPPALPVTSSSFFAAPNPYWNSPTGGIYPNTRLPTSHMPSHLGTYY
In short: as §1

ELF1 = ELF1 (Homo sapiens, UniProt P32519 1-619)
In short: as §1

EHF = molecular target: T5, EHF (Homo sapiens, UniProt Q9NZC4 1-300)
T5 sequence: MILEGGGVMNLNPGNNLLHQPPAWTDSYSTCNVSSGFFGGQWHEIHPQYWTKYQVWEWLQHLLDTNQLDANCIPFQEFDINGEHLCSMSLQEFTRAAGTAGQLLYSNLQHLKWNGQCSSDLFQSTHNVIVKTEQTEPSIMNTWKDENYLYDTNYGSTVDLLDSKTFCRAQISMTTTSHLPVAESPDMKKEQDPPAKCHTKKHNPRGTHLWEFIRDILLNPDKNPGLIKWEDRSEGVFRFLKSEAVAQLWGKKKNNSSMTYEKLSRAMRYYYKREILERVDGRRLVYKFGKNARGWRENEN
In short: as §1

SPI1 [1] = molecular target: SPI1 (Homo sapiens, UniProt P17947 1-270)
In short: as §1

SPIB = SPIB (Homo sapiens, UniProt Q01892 1-262)
In short: as §1

ELK3 = molecular target: T6, ELK3 (Homo sapiens, UniProt P41970 1-407)
T6 sequence: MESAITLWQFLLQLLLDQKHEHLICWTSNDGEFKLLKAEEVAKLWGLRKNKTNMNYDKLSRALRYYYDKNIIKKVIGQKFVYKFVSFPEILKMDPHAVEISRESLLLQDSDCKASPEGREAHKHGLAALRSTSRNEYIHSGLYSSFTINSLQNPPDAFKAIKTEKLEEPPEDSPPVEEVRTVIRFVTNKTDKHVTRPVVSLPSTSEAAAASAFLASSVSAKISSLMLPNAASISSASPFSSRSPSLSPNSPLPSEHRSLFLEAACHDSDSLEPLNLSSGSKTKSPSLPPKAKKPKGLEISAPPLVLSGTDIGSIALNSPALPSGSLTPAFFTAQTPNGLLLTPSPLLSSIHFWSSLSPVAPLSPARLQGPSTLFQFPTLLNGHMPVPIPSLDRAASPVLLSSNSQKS
In short: as §1

SPI1 [2] = molecular target: SPI1 (Homo sapiens, UniProt P17947 1-270); remark: listed apart in the source
In short: as §1

SPIB, sequence (Q01892 whole entry): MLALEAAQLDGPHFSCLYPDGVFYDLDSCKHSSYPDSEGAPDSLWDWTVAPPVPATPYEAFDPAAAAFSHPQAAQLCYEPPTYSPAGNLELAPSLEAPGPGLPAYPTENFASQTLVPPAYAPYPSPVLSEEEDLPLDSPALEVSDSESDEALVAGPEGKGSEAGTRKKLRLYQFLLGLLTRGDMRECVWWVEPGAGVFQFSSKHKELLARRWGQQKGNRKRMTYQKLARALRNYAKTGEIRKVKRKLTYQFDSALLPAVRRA
ELF1, sequence (P32519 whole entry): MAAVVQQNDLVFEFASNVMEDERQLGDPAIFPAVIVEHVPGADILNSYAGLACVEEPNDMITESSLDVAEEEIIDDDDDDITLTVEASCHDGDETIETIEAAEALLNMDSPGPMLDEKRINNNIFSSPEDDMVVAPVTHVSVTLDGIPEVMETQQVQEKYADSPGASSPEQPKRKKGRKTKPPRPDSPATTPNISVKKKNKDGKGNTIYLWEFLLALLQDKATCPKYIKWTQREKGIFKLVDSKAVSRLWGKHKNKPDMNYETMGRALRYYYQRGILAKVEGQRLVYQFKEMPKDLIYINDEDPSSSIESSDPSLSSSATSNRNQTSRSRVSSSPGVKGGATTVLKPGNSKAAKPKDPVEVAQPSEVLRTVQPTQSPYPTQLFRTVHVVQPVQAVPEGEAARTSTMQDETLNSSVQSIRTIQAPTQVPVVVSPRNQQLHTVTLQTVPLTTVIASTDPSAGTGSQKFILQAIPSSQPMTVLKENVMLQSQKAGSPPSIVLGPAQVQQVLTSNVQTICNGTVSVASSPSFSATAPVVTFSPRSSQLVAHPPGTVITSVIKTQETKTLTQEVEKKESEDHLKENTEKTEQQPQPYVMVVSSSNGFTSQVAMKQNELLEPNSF

Sequence | binding signal (FLI1) | binding signal (ELK1) | binding signal (GABPA) | binding signal (ERG) | binding signal (ELF1) | binding signal (EHF) | binding signal (SPI1 [1]) | binding signal (SPIB) | binding signal (ELK3) | binding signal (SPI1 [2])
CTTATG | 1.52 fold enrichment (6-mer frequency, TF over GST control) | 1.56 fold enrichment (6-mer frequency, TF over GST control) | 1.4 fold enrichment (6-mer frequency, TF over GST control) | 1.45 fold enrichment (6-mer frequency, TF over GST control) | 1.38 fold enrichment (6-mer frequency, TF over GST control) | 1.39 fold enrichment (6-mer frequency, TF over GST control) | 1.45 fold enrichment (6-mer frequency, TF over GST control) | 1.59 fold enrichment (6-mer frequency, TF over GST control) | 1.46 fold enrichment (6-mer frequency, TF over GST control) | –
TACTTC | 3.38 fold enrichment (6-mer frequency, TF over GST control) | 3.79 fold enrichment (6-mer frequency, TF over GST control) | 3.25 fold enrichment (6-mer frequency, TF over GST control) | 3.88 fold enrichment (6-mer frequency, TF over GST control) | 3.54 fold enrichment (6-mer frequency, TF over GST control) | 3.7 fold enrichment (6-mer frequency, TF over GST control) | – | 3.33 fold enrichment (6-mer frequency, TF over GST control) | 4.29 fold enrichment (6-mer frequency, TF over GST control) | 4.12 fold enrichment (6-mer frequency, TF over GST control)
CATCTC | 1.42 fold enrichment (6-mer frequency, TF over GST control) | 1.3 fold enrichment (6-mer frequency, TF over GST control) | 1.34 fold enrichment (6-mer frequency, TF over GST control) | 1.24 fold enrichment (6-mer frequency, TF over GST control) | 1.37 fold enrichment (6-mer frequency, TF over GST control) | 1.31 fold enrichment (6-mer frequency, TF over GST control) | 1.36 fold enrichment (6-mer frequency, TF over GST control) | 1.26 fold enrichment (6-mer frequency, TF over GST control) | 1.22 fold enrichment (6-mer frequency, TF over GST control) | –
TTGTAA | 1.32 fold enrichment (6-mer frequency, TF over GST control) | 1.3 fold enrichment (6-mer frequency, TF over GST control) | 1.24 fold enrichment (6-mer frequency, TF over GST control) | 1.27 fold enrichment (6-mer frequency, TF over GST control) | 1.34 fold enrichment (6-mer frequency, TF over GST control) | 1.34 fold enrichment (6-mer frequency, TF over GST control) | 1.3 fold enrichment (6-mer frequency, TF over GST control) | 1.22 fold enrichment (6-mer frequency, TF over GST control) | 1.08 fold enrichment (6-mer frequency, TF over GST control) | –
ATTAAT | 1.23 fold enrichment (6-mer frequency, TF over GST control) | 1.24 fold enrichment (6-mer frequency, TF over GST control) | 1.29 fold enrichment (6-mer frequency, TF over GST control) | 1.21 fold enrichment (6-mer frequency, TF over GST control) | 1.23 fold enrichment (6-mer frequency, TF over GST control) | 1.2 fold enrichment (6-mer frequency, TF over GST control) | 1.21 fold enrichment (6-mer frequency, TF over GST control) | 1.24 fold enrichment (6-mer frequency, TF over GST control) | 1.26 fold enrichment (6-mer frequency, TF over GST control) | –
TAATTT | 1.35 fold enrichment (6-mer frequency, TF over GST control) | 1.28 fold enrichment (6-mer frequency, TF over GST control) | 1.5 fold enrichment (6-mer frequency, TF over GST control) | 1.4 fold enrichment (6-mer frequency, TF over GST control) | 1.41 fold enrichment (6-mer frequency, TF over GST control) | 1.41 fold enrichment (6-mer frequency, TF over GST control) | 1.38 fold enrichment (6-mer frequency, TF over GST control) | 1.5 fold enrichment (6-mer frequency, TF over GST control) | 1.52 fold enrichment (6-mer frequency, TF over GST control) | –
ATAACT | 1.23 fold enrichment (6-mer frequency, TF over GST control) | 1.21 fold enrichment (6-mer frequency, TF over GST control) | 1.29 fold enrichment (6-mer frequency, TF over GST control) | 1.22 fold enrichment (6-mer frequency, TF over GST control) | 1.32 fold enrichment (6-mer frequency, TF over GST control) | 1.24 fold enrichment (6-mer frequency, TF over GST control) | 1.22 fold enrichment (6-mer frequency, TF over GST control) | 1.36 fold enrichment (6-mer frequency, TF over GST control) | 1.22 fold enrichment (6-mer frequency, TF over GST control) | –
